About 79,000 compounds went through this panel and 15% of them were active in at least one assay; those are over-represented in the sample as a whole. No stated cut-off is given here; in the data, active means growth inhibition above about 70%; inactive means the rest.
Columns and labels:
[1] = NCI Yeast Anticancer Drug Screen. Data for the rad50 strain (AID 155);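 further: 0% = growth of vehicle-only cultures of the same strain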; settings: S. cerevisiae rad50 strain growth inhibition; at 50.0 µM; active compounds read high
Outline: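 Compounds were tested on a yeast strain with an engineered DNA damage repair alteration; the reported value is growth inhibition normalised to vehicle treatment.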

[2] = NCI Yeast Anticancer Drug Screen. Data for the mec2-1 strain (AID 157); settings: S. cerevisiae mec2-1 strain, at 50.0 µM, active compounds read high
Outline: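 Using mec2-1 yeast: add compound, measure growth, express inhibition versus vehicle-treated cultures.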

[3] = NCI Yeast Anticancer Drug Screen. Data for the sgs1 mgt1 strain (AID 161);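 further: 0% = growth of cultures given vehicle only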; settings: S. cerevisiae sgs1 mgt1 strain, at 50.0 µM, active compounds read high
Outline: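 Compounds are added to genetically altered yeast, and growth is compared with cultures given vehicle alone to give percent inhibition.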

[4] = NCI Yeast Anticancer Drug Screen. Data for the cln2 rad14 strain (AID 165);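 further: 0% = growth equal to vehicle treated cultures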; settings: S. cerevisiae cln2 rad14 strain, at 50.0 µM, active compounds read high
Outline: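 Yeast strain cln2 rad14, bearing defects in cell cycle control and DNA repair, serves as the test system; values reflect growth inhibition compared with vehicle.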

[5] = NCI Yeast Anticancer Drug Screen. Data for the bub3 strain (AID 167); settings: S. cerevisiae bub3 mutant strain, at 50.0 µM, active compounds read high
Outline: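 Growth of a checkpoint-deficient yeast mutant is measured after compound exposure. Values represent inhibition relative to vehicle.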

[6] = NCI Yeast Anticancer Drug Screen. Data for the mlh1 rad18 strain (AID 175); settings: S. cerevisiae mlh1 rad18 strain growth inhibition; at 50.0 µM; active compounds read high
Outline: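 Steps: expose repair-defective yeast to compound; measure growth; express inhibition against vehicle-treated controls.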

Measured: growth inhibition

CC(C)N(C(=O)C12C3C4C5C3C1(C(=O)N(C(C)C)C(C)C)C5C42)C(C)C (stereo not drawn)
inactive: [1] 16.5% | [2] 17.4% | [3] 12.2% | [4] 1% | [5] 19.9% | [6] 14.4%

CC(=O)Nc1ccc(S(=O)(=O)O)nc1
inactive: [1] 0.45% | [2] 5.15% | [3] -6.8% | [4] 16.8% | [5] 7.65% | [6] -6.9%

N#Cc1cc(F)c(N)c(F)c1
inactive: [1] -2.25% | [2] 7.95% | [3] 2.2% | [4] 9.95% | [5] -0.35% | [6] 3.8%

From PubChem BioAssay (NCI)
